Measurements as given in the supplement of paper PMC6522484.
± gives the standard deviation of the averaged measurements.

Experiments:
[1] = tested on: DLD1; assay: cell viability (CellTiter-Glo) relative to plate median (fraction of plate median); higher = more viable cells; settings: 10 µM, treatment time 24 h
Summary of the method: (§1)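 Colorectal cancer cell lines stably transduced with lentiviral TCF/Wnt firefly luciferase reporters (7TFP or TCF4/Wnt) were seeded in 384-well plates. 24 h later they received kinase inhibitor library compounds at a final 10 µM for 24 h. Parallel plates were read for firefly luciferase or CellTiterGlo luminescence on a Tecan F500 reader. Each well's signal was normalised to the plate median (webcellHTS2, additive, no log transformation), and the mean of two independent replicates is reported.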

[2] = tested on: HCT116; assay: as above; settings: 10 µM; treatment time 24 h; reporter: TCF4/Wnt
Summary of the method: as §1

[3] = tested on: SW480; assay: as above; settings: 10 µM; treatment time 24 h; reporter: 7TFP
Summary of the method: as §1

[4] = tested on: DLD1; assay: TCF/Wnt firefly luciferase reporter signal relative to plate median (fraction of plate median); higher = higher Wnt reporter signal; settings: 10 µM, treatment time 24 h
Summary of the method: as §1

[5] = tested on: HCT116; assay: as above; settings: 10 µM; treatment time 24 h; reporter: TCF4/Wnt
Summary of the method: as §1

[6] = tested on: SW480; assay: as above; settings: 10 µM; treatment time 24 h; reporter: 7TFP
Summary of the method: as §1

Compound | cell viability ([1]; reporter: 7TFP) | cell viability ([1]; reporter: TCF4/Wnt) | cell viability [2] | cell viability [3] | TCF/Wnt firefly luciferase reporter signal ([4]; reporter: 7TFP) | TCF/Wnt firefly luciferase reporter signal ([4]; reporter: TCF4/Wnt) | TCF/Wnt firefly luciferase reporter signal [5] | TCF/Wnt firefly luciferase reporter signal [6]
Nc1nc(Nc2ccc(S(N)(=O)=O)cc2)nn1C(=O)c1c(F)cccc1F | 1.01 ± 0.14 | 1.05 ± 0.076 | 0.71 ± 0.11 | 1.24 ± 0.071 | 0.811 ± 0.057 | 1.59 ± 0.69 | 0.284 ± 0.018 | 1.09 ± 0.13
COc1cc2c(N3CCN(C(=O)Nc4ccc(OC(C)C)cc4)CC3)ncnc2cc1OCCCN1CCCCC1 [Tandutinib (MLN518)] | 1.09 ± 0.05 | 1.1 ± 0.085 | 1.09 ± 0.028 | 1.11 | 0.956 ± 0.12 | 1.03 ± 0.028 | 1.08 ± 0.035 | 1.33 ± 0.05
C=CC(=O)Nc1ccc2ncnc(Nc3ccc(OCc4cccc(F)c4)c(Cl)c3)c2c1 | 1.02 ± 0.03 | 1.06 ± 0.085 | 0.998 ± 0.017 | 1 ± 0.07 | 0.691 ± 0.0099 | 0.879 ± 0.2 | 0.686 ± 0.33 | 1.09 ± 0.11
Nc1ncnc2c1c(-c1cnc3[nH]ccc3c1)nn2C1CCCC1 | 0.8 ± 0.14 | 0.862 ± 0.063 | 0.489 ± 0.15 | 0.967 ± 0.15 | 0.322 ± 0.033 | 0.51 ± 0.084 | 0.21 ± 0.035 | 0.562 ± 0.064
Cc1c(CN2CCN(C(=O)[C@H](C)O)CC2)sc2c(N3CCOCC3)nc(-c3cnc(N)nc3)nc12 | 0.999 ± 0.13 | 0.9185 ± 0.0064 | 0.679 ± 0.16 | 1.1 ± 0.092 | 0.287 ± 0.056 | 0.419 ± 0.11 | 0.577 ± 0.21 | 0.764 ± 0.017
COc1cc2nccc(Oc3ccc(NC(=O)Nc4cc(C)on4)c(Cl)c3)c2cc1OC [Tivozanib (AV-951)] | 0.936 ± 0.09 | 0.997 ± 0.033 | 1.11 ± 0.021 | 1.07 ± 0.021 | 0.755 ± 0.0078 | 0.726 ± 0.046 | 1.15 ± 0.099 | 0.775 ± 0.32
C=CC(=O)N1CCC[C@@H](n2nc(-c3ccc(Oc4ccccc4)cc3)c3c(N)ncnc32)C1 | 1.05 ± 0.077 | 1.115 ± 0.0071 | 1.36 ± 0.085 | 1.16 ± 0.064 | 0.557 ± 0.17 | 0.881 ± 0.35 | 1.33 ± 0.14 | 1.11 ± 0.042
CO[C@H]1C[C@@H]2CC[C@@H](C)[C@@](O)(O2)C(=O)C(=O)N2CCCC[C@H]2C(=O)O[C@H]([C@H](C)C[C@@H]2CC[C@@H](OCCO)[C@H](OC)C2)CC(=O)[C@H](C)/C=C(\C)[C@@H](O)[C@@H](OC)C(=O)[C@H](C)C[C@H](C)/C=C/C=C/C=C/1C [Everolimus (RAD001)] | 1.04 ± 0.11 | 1.02 ± 0.028 | 0.974 ± 0.094 | 1.26 ± 0.028 | 0.893 ± 0.091 | 1.05 ± 0.14 | 0.951 ± 0.15 | 1.42 ± 0.057
COc1cc2ncnc(Nc3ccc(F)c(Cl)c3)c2cc1NC(=O)/C=C/CN1CCCCC1 | 0.875 ± 0.16 | 1 ± 0.12 | 0.993 ± 0.024 | 1.16 ± 0.16 | 0.615 ± 0.035 | 0.531 ± 0.092 | 0.548 ± 0.0014 | 0.935 ± 0.071
Nc1cccc(-c2cc3c(Oc4cccc(O)c4)ncnc3[nH]2)c1 | 1.17 ± 0.085 | 1.06 ± 0.078 | 1.05 ± 0.028 | 0.92 ± 0.018 | 0.961 ± 0.098 | 1.01 ± 0.014 | 1.28 ± 0.085 | 0.966 ± 0.04
CCN1CCN(Cc2ccc(-c3cc4c(N[C@H](C)c5ccccc5)ncnc4[nH]3)cc2)CC1 | 0.92 ± 0.15 | 0.999 ± 0.1 | 0.938 ± 0.0014 | 1.115 ± 0.0071 | 0.905 ± 0.011 | 0.852 ± 0.22 | 1.08 ± 0.085 | 1.24 ± 0.057
Oc1c2ccccc2c2c3c(cccc13)N=N2 | 1.06 ± 0.099 | 1.01 ± 0.016 | 1.12 ± 0.021 | 0.931 ± 0.016 | 1.07 ± 0.14 | 1.18 ± 0.014 | 1.34 ± 0.23 | 1.06 ± 0.021
CN(C)Cc1cccc(N=C(c2ccccc2)c2c(O)[nH]c3cc(C(=O)N(C)C)ccc23)c1 | 1.13 ± 0.057 | 0.947 ± 0.0014 | 1.13 ± 0.099 | 1.19 ± 0.035 | 0.966 ± 0.12 | 0.85 ± 0.061 | 1.11 ± 0.16 | 1.11 ± 0.014
COc1ccc(COc2cc3oc(=O)c4cc(C(C)O)ccc4c3cc2OC)cc1 (stereo unspecified) [Palomid 529] | 1.08 ± 0.028 | 1.09 ± 0.021 | 1.12 ± 0.092 | 0.877 ± 0.044 | 1.1 ± 0.021 | 1.16 ± 0.099 | 1.2 ± 0.37 | 1.07 ± 0.099
CNC(=O)Nc1ccc(-c2nc(N3CC4CCC(C3)O4)c3cnn(C4CCC5(CC4)OCCO5)c3n2)cc1 | 0.902 ± 0.088 | 0.998 ± 0.045 | 0.805 ± 0.11 | 1.16 ± 0.028 | 0.356 ± 0.076 | 0.554 ± 0.12 | 0.617 ± 0.14 | 0.876 ± 0.1
C=CC(=O)Nc1cc2c(Nc3ccc(F)c(Cl)c3)ncnc2cc1OCCCN1CCOCC1 [CI-1033 (Canertinib)] | 0.868 ± 0.016 | 0.854 ± 0.068 | 0.968 ± 0.059 | 1.03 ± 0.035 | 0.353 ± 0.013 | 0.601 ± 0.096 | 1 ± 0.19 | 0.771 ± 0.32
Cc1[nH]c(/C=C2\C(=O)Nc3ccccc32)c(C)c1CCC(=O)O | 0.941 ± 0.028 | 0.997 ± 0.061 | 1.08 ± 0.13 | 0.96 ± 0.044 | 1.93 ± 0.38 | 1.26 ± 0.41 | 1.4 ± 0.59 | 1.22 ± 0.16
CC(C)CC(=O)Nc1n[nH]c2c1CN(C(=O)C1CCN(C)CC1)C2(C)C | 1.07 ± 0.028 | 1.27 ± 0.15 | 0.793 ± 0.13 | 1.32 ± 0.071 | 1.33 ± 0.26 | 2.31 ± 0.37 | 0.193 ± 0.053 | 0.836 ± 0.064
CC(=O)Nc1nc(C)c(-c2ccc(Cl)c(S(=O)(=O)NCCO)c2)s1 | 0.939 ± 0.13 | 0.947 ± 0.0014 | 0.974 ± 0.051 | 1.1 | 0.9 ± 0.037 | 1 ± 0.08 | 1.09 ± 0.085 | 0.944 ± 0.033
Fc1cc(-c2cccc3ncc(-c4cnn(C5CCNCC5)c4)nc23)cc(F)c1CN1CCOCC1 | 0.974 ± 0.14 | 0.981 ± 0.055 | 1.01 ± 0.055 | 1.05 ± 0.12 | 1.04 ± 0.19 | 1.02 ± 0.089 | 0.967 ± 0.076 | 1.52
CC(=O)NCC(=O)N1[C@@H]2CC[C@H]1c1ccc(Nc3ncc(C(F)(F)F)c(NC4CCC4)n3)cc12 | 0.907 ± 0.028 | 1.04 ± 0.08 | 0.256 ± 0.13 | 0.877 ± 0.071 | 0.742 ± 0.09 | 1.24 ± 0.092 | 0.149 ± 0.0021 | 1.21 ± 0.11
Cc1cnc(NC(=O)Nc2cc(Br)c(C)cc2OC[C@@H]2CNCCO2)cn1 | 0.833 ± 0.16 | 0.983 ± 0.096 | 0.805 ± 0.16 | 1.02 ± 0.089 | 1.06 ± 0.057 | 1.12 ± 0.028 | 0.894 ± 0.35 | 0.938 ± 0.012
